Assay outcomes from PubChem BioAssay.
IMPase Li cell: membrane-permeable IMPase blocker, potentiated with lithium | CHO-M1 cells, IP1 TR-FRET (IP-One), carbachol + lithium | Potency, µM (titrated, usually from 59.4 µM), usual class: inhibitors | 210,000 tested, 0.35% active | AID 1457;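 also: IP1 builds up when IMPase is blocked and the TR-FRET signal falls; nearly all actives have a fitted effect of over 50% in size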
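Steps: plate 2000 CHO-M1 cells per well and culture 16–30 h; add compound and lithium; incubate 30 min, 37C; add d2-IP1 tracer and Eu cryptate anti-IP1 antibody in lysis buffer; read after 10 min at room temperature.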
12-hLO inh: blocks human 12-lipoxygenase activity | 150,000 tested, 0.12% active | Potency, µM (titrated, usually from 57.1 µM), actives largely listed as inhibitors | purified 12-hLO, xylenol orange hydroperoxide absorbance | P18054; also: nearly all actives have a fitted effect of over 55% in size
Target sequence (P18054 whole entry, looked up): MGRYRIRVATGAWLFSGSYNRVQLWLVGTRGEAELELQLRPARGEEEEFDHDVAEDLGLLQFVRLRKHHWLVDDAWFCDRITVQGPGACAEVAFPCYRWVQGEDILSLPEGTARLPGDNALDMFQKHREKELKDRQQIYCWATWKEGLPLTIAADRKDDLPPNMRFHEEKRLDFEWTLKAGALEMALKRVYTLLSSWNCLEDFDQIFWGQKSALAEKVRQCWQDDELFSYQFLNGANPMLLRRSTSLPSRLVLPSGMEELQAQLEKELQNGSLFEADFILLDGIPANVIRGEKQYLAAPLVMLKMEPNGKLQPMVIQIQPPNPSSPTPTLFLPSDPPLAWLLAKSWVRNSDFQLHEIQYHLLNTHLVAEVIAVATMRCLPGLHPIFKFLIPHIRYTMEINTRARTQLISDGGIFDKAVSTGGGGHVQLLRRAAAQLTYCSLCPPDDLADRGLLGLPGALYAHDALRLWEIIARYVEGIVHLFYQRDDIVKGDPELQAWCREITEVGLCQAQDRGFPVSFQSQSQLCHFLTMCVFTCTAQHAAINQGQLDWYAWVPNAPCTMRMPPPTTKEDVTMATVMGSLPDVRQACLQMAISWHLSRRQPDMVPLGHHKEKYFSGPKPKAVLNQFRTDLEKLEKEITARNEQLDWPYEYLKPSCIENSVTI
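Hydroperoxide formation by human 12-lipoxygenase from 40 uM arachidonic acid was followed colorimetrically via ferric-xylenol orange complex, using the 573/405 nm absorbance ratio. Enzyme concentration was 150 nM, with 30 min reaction at room temperature.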
HPGD block: HPGD (human) dehydrogenase inhibition. purified HPGD, NADH fluorescence kinetic, PGE2 substrate. Potency, µM, most hits filed as inhibitors. 150,000 tested, 4.3% active; active = well fitted inhibition curve with a large enough effect, not every such curve was filed as active; inconclusive = small, poorly fitted or top-dose-only effect, or another doubt; inactive = no such curve, though single readings can be large or run the other way
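NADH formation kinetics: reaction with 30 uM PGE2 and 1 mM NAD+ (final), 20 nM enzyme, Tris-HCl pH 8 with Tween 20, after 15 min compound preincubation at room temperature. Fluorescence change, last versus first of five reads.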
NPSR antag: blocks cAMP signaling of the human neuropeptide S receptor. AID 1461. Q6W5P4. CHO-NPSR cells, cAMP TR-FRET, antagonist mode. Potency, µM (highest dose often 38.3 µM), usual class: inhibitors. 220,000 tested, 1% active; also: nearly all actives have a fitted effect of over 50% in size
IMPase cell inh: cell-permeable inhibitors of inositol monophosphatase (IMPase); inhibition (IP1 accumulation), % at 46.1 µM; P97697; CHO-M1 cells, IP1 accumulation, HTRF TR-FRET ratio; 120,000 tested, under 10 active; active = well fitted curve in the direction sought with a large enough effect in the signal ratio, not every such curve was filed as active; inconclusive = small, poorly fitted or top-dose-only effect, or a change in a side signal; inactive = no such curve, though single readings can be large or run the other way; the % refers to the signal ratio;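 also: cells stimulated with carbachol in lithium chloride buffer; higher means more IMPase inhibition seen as more IP1 and lower FRET ratio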
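Elevated IP1 in lysates lowers TR-FRET signal (665/620 ratio and 620 channel reported). Cells were CHO-M1, given carbachol (50 uM as added) plus 50mM LiCl, pH 7.4, 30 min, 37C; compounds titrated up to 46 uM; AC50 by Hill equation.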
ALDH1A1 inh: blocks purified human ALDH1A1 activity | P00352 | Purified ALDH1A1, NADH fluorescence, propionaldehyde substrate | Potency, µM (highest dose often 75.3 µM), hits mostly inhibitors | 220,000 tested, 7.3% active | AID 1030; active = well fitted inhibition curve with a large enough effect, not every such curve was filed as active; inconclusive = small, poorly fitted or top-dose-only effect, or another doubt; inactive = no such curve, though single readings can be large or run the other way
Numbers stand for hits; n = inactive; u = inconclusive; x = no result given; [ ] = dose if it differs, or a comment. Most compounds without a hit are left out; they make up all but 8.9% or so of the library. Unless noted, calls follow the shape of the dose curve; as a rule, active = well fitted curve in the direction sought with a large enough effect; inconclusive = small, poorly fitted or top-dose-only effect, or another doubt; inactive = no such curve, though single readings can be large; an effect the other way counts as inactive or inconclusive.

SMILES	IMPase Li cell	12-hLO inh	HPGD block	NPSR antag	IMPase cell inh	ALDH1A1 inh
CCOC(=O)C1C(=O)OC(C)(C)C1C(C)C(=O)c1ccc(OC)cc1 (configuration not stated)	n	n	n	n	n	u
Cc1nc(SCC(=O)NCc2ccco2)nc(C)c1C	n	n	7.9µM	n	n	25µM
Cc1ccc(S(=O)(=O)Oc2ccc(/C=C(/NC(=O)c3ccccc3)C(=O)NC(C)C(=O)O)cc2)cc1 (configuration not stated)	n	x	x	n	x	4µM
COc1cccc(NC(=O)CSc2nc3c(oc4ccccc43)c(=O)[nH]2)c1	n	n	16µM	n	x	n
N#Cc1ccccc1Cn1c(=O)n(CCCC(=O)NCc2ccc3c(c2)OCO3)c(=O)c2ccccc21	n	n	n	n	x	n
O=C(Nc1ccc(Cl)c(S(=O)(=O)N2CCOCC2)c1)c1cc(-c2ccccn2)nc2ccccc12	n	x	x	n	x	n
CN1CCN(C2=Nc3ccccc3Sc3ccc(Cl)cc32)CC1	n	x	x	x	x	n
COC(=O)c1ccc(COc2ccc(C=O)cc2OC)o1	n	x	x	n	x	u
O=C(CSc1ccccn1)Nc1ccc2c(c1)oc1ccccc12	n	n	25.1µM	n	x	n
O=C(Nc1nccs1)c1ccc(-c2ccc(Cl)cc2Cl)o1	n	n	u	n	n	u
CC(C)(C)OC(=O)NCCCC[C@H](NC(=O)c1nc[nH]c1C(=O)NC(c1ccccc1)c1ccccc1)C(=O)OC(C)(C)C	n	x	x	u	x	2.8µM
O=S(=O)(Nc1ccc(Cl)nn1)c1ccccc1	n	x	x	n	x	n
O=Cc1cccn1-c1sc2c(c1C(=O)O)CCCC2	n	n	n	n	x	n
COC(=O)N/N=C\c1ccc(OC(=O)c2ccco2)cc1	n	x	x	n	x	u
COC(=O)C1=C(C)NC(C)=C(C(=O)OCCN(C)Cc2ccccc2)C1c1cccc([N+](=O)[O-])c1 (configuration not stated)	n	n	n	10µM	x	n
O=C(NCc1ccco1)c1ccc2nc3sc4c(c3c(=O)n2c1)CCCC4	n	n	u	10µM	n	u
CCOc1ccc(NS(=O)(=O)c2ccc(N)cc2)cc1	n	n	n	n	n	n
O=C(Nc1nccs1)c1ccc(Br)o1	n	n	25.1µM	n	n	u
Cn1c(NC(=O)c2ccco2)c(-c2ccc(Cl)cc2)c(=O)c2ccccc21	n	n	n	n	n	n
COc1ccc(C(=O)NC(=S)Nc2ccc(NC(=O)c3ccco3)cc2)cc1[N+](=O)[O-]	n	n	n	n	x	n
C=CCn1c(=O)/c(=C/c2cc(OC)c(OC)c(OC)c2)s/c1=C(/C#N)c1nc2ccccc2n1C	u	n	n	n	n	1.4µM
Cc1ccc2[nH]c(=O)c(C(c3nnnn3C3CCCC3)N(Cc3cccnc3)Cc3ccco3)cc2c1 (configuration not stated)	n	n	n	u	n	4.47µM
N#CC1(c2ccc(NC(=O)c3ccccc3F)cc2)CCCC1	n	n	n	n	n	5.01µM
CN(C)S(=O)(=O)c1ccc(C(=O)N(c2ccccn2)c2ccccn2)cc1	n	n	n	n	n	n
CCN(CC)CCNC(=O)c1ccc(N2CCCCC2)c(NS(=O)(=O)c2ccc(C)cc2)c1	n	n	n	n	n	20µM
SMILES	IMPase Li cell	12-hLO inh	HPGD block	NPSR antag	IMPase cell inh	ALDH1A1 inh
CCOc1ccc(CC(=O)NNC(=S)NC2CCCCC2)cc1OCC	n	n	n	n	n	n
Cc1cc(NC(=O)CSc2nnnn2-c2ccc(C)c(C)c2)no1	n	x	x	n	x	u
CC(C(=O)OCC(=O)Nc1ccc2c(c1)OCO2)N1C(=O)c2ccccc2C1=O (configuration not stated)	n	n	n	n	n	7.1µM
CCOC(=O)c1c(C)oc2c1c(CN1CCN(C(=O)OCC)CC1)c(O)c1ccccc12	n	n	n	n	x	1.6µM
C=CCNC1=C(Cl)C(=O)N(c2ccccc2Cl)C1=O	n	n	n	n	n	25µM
O=C(NCc1ccccc1)NC1(C(=O)Nc2ccc3c(c2)OCCO3)CCCCC1	n	n	n	n[7.67 µM]	n	n
COC(=O)CCS(=O)(=O)c1nc(-c2ccccc2)cc(C(F)(F)F)n1	n	n	28.2µM	10µM	n	n
c1ccc(Cc2nn3c(COc4ccccc4)nnc3s2)cc1	n	n	10µM	n	n	5.01µM
CCSc1nnc(NC(=O)c2c(-c3ccccc3Cl)noc2C)s1	n	n	n	n	n	11µM
COc1ccc(C2=NN(C(N)=S)C(c3ccccc3)C2)cc1 (configuration not stated)	n	x	x	n	x	7.5µM
CCCc1cc(=O)[nH]c(SCc2cc(C(=O)OC)c(C)o2)n1	n	n	15.8µM	n	n	n
CCOC(=O)c1ccc(Oc2nc(N(C)C)nc(N3CCOCC3)n2)cc1	n	x	x	n	x	n
O=C(CCCn1c(SCC(=O)c2ccc(O)c(O)c2)nc2ccccc2c1=O)NCC1CCCO1 (configuration not stated)	n	u	5µM	u	n	18µM
COC(=O)C1=C(C)N=C2SC(C#N)=C(N)N2C1c1ccc(OC)cc1 (configuration not stated)	n	n	n	n	n	u
CCOc1ccc(C(=O)NCC(=O)OCc2cc(C(C)=O)ccc2OC)cc1	n	n	n	n	n	3.55µM
CCOC(=O)c1cc([N+](=O)[O-])c([N+](=O)[O-])cc1NC(C)=O	n	n	22µM	10µM	x	8.9µM
N#CCSc1nnc2sc3ccccc3n12	n	n	n	n	n	n
CCC(=O)NC(=S)Nc1cccc(NC(=O)CC)c1	n	n	n	n	n	n
O=C(CCCn1c(SCC(=O)NC2CCCCC2)nc2ccccc2c1=O)NCC1CCCO1 (configuration not stated)	n	n	u	n	u	u
COc1ccc(NC(=O)CCN2C(=O)C3C4CCC(C4)C3C2=O)cc1 (configuration not stated)	n	n	n	n	x	13µM
COC(=O)c1ccc(C(=O)OC)c(NC(=S)N2CCN(c3cccc(Cl)c3)CC2)c1	n	n	n	n	x	n
COc1ccc(C(=O)c2ccc(OC)c(OC)c2)cc1	n	n	n	n	n	u
N#CC(C#N)=C(N)/C(C#N)=C/c1ccc2[nH]ccc2c1	n	x	x	x	x	13µM
CCOc1ccc(S(=O)(=O)NN=C2CCN(C(C)=O)CC2)cc1	n	x	x	n	x	7.94µM
COc1cccc(C(=O)COc2ccc3c(C)c(Cc4ccccc4)c(=O)oc3c2)c1	n	n	n	n	x	0.63µM
SMILES	IMPase Li cell	12-hLO inh	HPGD block	NPSR antag	IMPase cell inh	ALDH1A1 inh
Cc1ccc(S(=O)(=O)NCCCOC(=O)Nc2ccncc2)cc1	n	n	n	n	n	16µM
COc1cc(S(=O)(=O)N(Cc2cccc(OC)c2OC)CC2CCCO2)ccc1-n1cnnn1 (configuration not stated)	x	x	x	n	x	x
CC(/C=N/n1c(C2CCCCC2)n[nH]c1=S)=C\c1ccccc1	n	u	u	u	n	n
Oc1sc(C=Nc2ccccc2)c2ccccc12	n	u	n	n	n[1.84 µM]	22.4µM
Cn1ccnc1SCC(=O)Nc1ccc2nc(SCC(=O)NC3CC3)sc2c1	n	n	14µM	n	n	3.5µM
Cc1ccc(C(=O)Nc2cccc(C(=O)NCc3ccccc3)c2)o1	n	n	n	n	n	n
CCOC(=O)c1c(NC(=O)Cc2cccs2)sc2c1CCCC2	x	n	x	u	n	n
COc1cccc(C2CC(c3ccccc3Cl)n3nc(N)nc3N2)c1 (configuration not stated)	n	n	n	n	n	n
C[C@@H](NC(=O)c1nc[nH]c1C(=O)N[C@@H](Cc1ccccc1)C(=O)OCc1ccccc1)c1ccccc1	n	x	x	n	x	n
CCN1C(=O)CC(N2CCC(Nc3ccc(OC)cc3)CC2)C1=O (configuration not stated)	n	n	n	n	n	u
O=C(COc1c(Br)cc(Br)c2cccnc12)N1CCCCC1	n	x	x	n	x	u
Cn1c(COc2ccc(Br)cc2)nnc1SC1CCc2ccccc2C1=O (configuration not stated)	n	n	n	n	n	22.4µM
